The experiment is described as follows: beta-lactam sensitization of Mtb H37Rv, H37Rv (AID 434955).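 Note: growth measured after seven days incubation then overnight dye step; 0% = bacteria only wells and 100% = bacteria with antibiotic.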 The settings on record: M. tuberculosis H37Rv growth with meropenem, percent inhibition, at 25 µM.
The mark [1] stands for this setting: measured here: primary screen without meropenem.

Out of some 330,000 compounds screened, about 880 (0.27%) were called active. About 1% were inconclusive and are not listed. The rule behind the calls is not given here. These entries were drawn from the full list.

As usually defined, the inhibition is the change of the read-out against control, counted positive when it falls. With `CC(C)(C)C1CCc2c(sc3nc(SCC(N)=O)nc(N)c23)C1` (stereo not given), the inhibition is, setting by setting: (stronger effect = higher value) 99.1% (inactive); under setting [1], 99.3%.
On to `Brc1ccc(Nc2c3c(nc4ncnn24)CCC3)cc1`, for which the inhibition is -0.68% (inactive) (stronger effect = higher value) and -2.17% under setting [1].
The matching figures for `O=C(NCC(=O)N1CCN(c2ccccc2O)CC1)c1ccc2ccccc2c1`: 10.4% (inactive) and 3.65%.
As to `CCN(CCn1cccn1)C(=O)CC1C(=O)NCCN1Cc1cccc(OC)c1OC` (stereo not given), the inhibition by setting is: (stronger effect = higher value) -2.12% (inactive); under setting [1], 0.4%.
The corresponding values for `CC(C)CCN1CCN(Cc2cn[nH]c2C2CCCCC2)CC1CCO` (stereo not given) are -6.26% (inactive) and 2.27%.
The matching figures for `CC(=O)C[C@@H](O)CC(=O)[C@H]1OC(=O)CCCCCCc2ccccc21`: 1.26% (inactive) and -0.35%.
Regarding `C[C@H](CO)N1C[C@H](C)[C@@H](CN(C)S(=O)(=O)c2ccc(F)cc2)Oc2c(NC(=O)Nc3ccccc3)cccc2C1=O`, the inhibition runs as follows: (stronger effect = higher value) 5.19% (inactive); under setting [1], 4.04%.
The corresponding values for `CC1=CC(=O)C=CC1(C)C(Cl)(Cl)Cl` (stereo not given) are -0.23% (inactive) and 1.78%.
Take `CCC(C)NCC(=O)Nc1ccc([N+](=O)[O-])cc1C(=O)Nc1ccccc1F` (stereo not given): the inhibition (stronger effect = higher value) was -6.32% (inactive) and the inhibition under setting [1] is 3.29%.
For `CC1CC(C)CN(S(=O)(=O)c2cccc(C(=O)N3C(=O)c4cccc(N)c4C3=O)c2)C1` (stereo not given), the inhibition (stronger effect = higher value) was -7.74% (inactive) and the inhibition under setting [1] is -0.88%.
The matching figures for `Cc1c(C)c(C)c(S(=O)(=O)N2CCC3(CC2)OCCO3)c(C)c1C`: -2.23% (inactive) and -3%.
The corresponding values for `C[C@H]1CN([C@@H](C)CO)C(=O)Cc2cc(NS(C)(=O)=O)ccc2O[C@@H]1CN(C)CC1CC1` are -11.2% (inactive) and 2.75%.
The corresponding values for `Cc1ccc2nc(-c3ccc(NC(=O)CN(C)S(=O)(=O)c4ccccc4)cc3)sc2c1` are 11.9% (inactive) and 3.33%.
On to `CCOC(=O)c1ccc(NC(=O)c2ccc(NC(=O)C3CCCO3)cc2)cc1` (stereo not given), for which the inhibition by setting is: (stronger effect = higher value) 79.3% (inactive); under setting [1], 83.3%.
`CCn1c(/C=N/NC(=O)c2ccc(OC)cc2)nc2ccccc21`: the inhibition was 99.1% (inactive) (stronger effect = higher value) and 99.4% under setting [1].
With `O=C(Nc1ccc(F)cc1F)N1CCCN(CCOc2ccccc2)CC1`, the inhibition (stronger effect = higher value) is -1.99% (inactive) and the inhibition under setting [1] was -0.11%.
The matching figures for `CSc1sc(C(=O)NNC(=O)c2ccc(Cl)cc2)c2c1C=CCC2`: -5.38% (inactive) and 4.57%.
The matching figures for `Cc1oc2c(F)c(F)c(F)c(F)c2c1S(=O)(=O)Nc1cccc(C(F)(F)F)c1`: 5.72% (inactive) and 5.66%.
The matching figures for `Cc1ccc(NC(=O)c2nc[nH]c2C(=O)N2CCCCC2)c(C(=O)c2ccccc2)c1`: 9.07% (inactive) and 12.6%.
Take `O=C1NC(c2ccccc2)CCC1(Cl)Cl` (stereo not given): the inhibition runs as follows: (stronger effect = higher value) 0.94% (inactive); under setting [1], 1.7%.
Take `COc1ccc(C)cc1NC(=O)C(OC(=O)c1cccc(S(=O)(=O)N(C)c2ccccc2)c1)c1ccccc1` (stereo not given): the inhibition (stronger effect = higher value) was -1.94% (inactive) and the inhibition under setting [1] was determined as 9.6%.
In the case of `CCOc1ccc2ccccc2c1/C=N/NC(=O)c1c(C)cc(C)[nH]c1=O`, the inhibition is, setting by setting: (stronger effect = higher value) -16.1% (inactive); under setting [1], -1.48%.
The corresponding values for `O=C(NCCCCCCCCCNC(=O)C(F)(F)F)C(F)(F)F` are 3.21% (inactive) and 10.9%.
With `O=C1CC2(CC(c3ccc(Cl)cc3)=NO2)C(=O)N1c1ccccc1` (stereo not given), the inhibition (stronger effect = higher value) was -4.42% (inactive) and the inhibition under setting [1] is -1.92%.
The matching figures for `CCCCC1(C(=O)OCC)NC(c2ccc(O)cc2)C2C(=O)N(c3ccccc3)C(=O)C21` (stereo not given): -5.62% (inactive) and -0.56%.
With `O=C(CCCNS(=O)(=O)c1cccc2nsnc12)NCCN1CCN(c2ccccc2F)CC1`, the inhibition (stronger effect = higher value) was -11.3% (inactive) and the inhibition under setting [1] is -10.3%.
The matching figures for `CCOc1ccc(NC(=S)NC(=O)/C=C/c2ccc(OC)cc2)c([N+](=O)[O-])c1`: -1.27% (inactive) and 1.54%.
The corresponding values for `CSc1ccccc1NC(=O)c1ccc2c(c1)CCN2S(C)(=O)=O` are -1.11% (inactive) and -0.34%.
The matching figures for `CCOC(=O)c1c(S(=O)(=O)Nc2ccc(CN3CCC(C)CC3)cc2)c(C)n(C)c1C`: -2.23% (inactive) and 3.26%.
As for `Cc1ccc(S(=O)(=O)N2CCC(C(=O)OCC(=O)N(C)c3ccccc3)CC2)cc1C`, the inhibition is, setting by setting: (stronger effect = higher value) -8.73% (inactive); under setting [1], -4.4%.
The corresponding values for `CC(=O)NC1(c2ccc(F)cc2)CCN(C(=O)c2c(F)cccc2F)CC1` are 8.64% (inactive) and 0.61%.
The matching figures for `O=C(NCC1CCCO1)C(C(=O)c1ccccc1)n1cc(Cl)ccc1=O` (stereo not given): 6.75% (inactive) and -1.73%.
The corresponding values for `O=C(NCc1ccc(F)cc1)C1CCN(C(=O)Nc2ccc(F)cc2)CC1` are -23.9% (inactive) and -6%.
Take `CC(Nc1nc(C(F)(F)F)nc2ccccc12)c1cccs1` (stereo not given): the inhibition is 4.44% (inactive) (stronger effect = higher value) and 8.98% under setting [1].
The matching figures for `CCOC(=O)C1=C(CCc2ccccc2)NC(=O)NC1c1ccc2ccccc2c1` (stereo not given): 30% (inactive) and 52.5%.
In the case of `COc1ccccc1NC(=O)COC(=O)CNC(=O)C1CCCCC1`, the inhibition (stronger effect = higher value) is -1.14% (inactive) and the inhibition under setting [1] is -2.95%.
The corresponding values for `CN(C)Cc1ccccc1C1(O)c2ccccc2CSc2ccccc21` (stereo not given) are -0.96% (inactive) and 2.09%.
For the compound `CCN(CC)CCn1c(=S)[nH]c2ncccc2c1=O`, the inhibition (stronger effect = higher value) was -13.3% (inactive) and the inhibition under setting [1] is -17.8%.
The corresponding values for `CC(=O)Nc1ccc(N2C(=O)CC(Sc3nccc(C)n3)C2=O)cc1` (stereo not given) are -4.91% (inactive) and -1.37%.
The matching figures for `CCOc1ccc(CNC(=O)CCC(=O)N2CCSc3ccccc32)cc1`: -9.71% (inactive) and -7.82%.

These data come from PubChem BioAssay AID434955 (Southern Research Specialized Biocontainment Screening …, 2010).
